# Reference: ChEMBL document CHEMBL4513216, “Probing the Open Global Health Chemical Diversity Library for Multistage-Active Starting Points for Next-Generation Antimalarials” (ACS Infect Dis, 2020)
# In all, about 69,000 compounds went through this assay and about 8,600 (12%) showed an effect of 50% or more. The full list was thinned out, with strong results kept by preference.
# Test system: Plasmodium berghei
# Test: Screen against P. berghei liver stage (PbLuc), transformed with Luciferase, at 10uM
# Assay type: functional, HepG2
# Conditions: tested at 10 uM
row,Compound,INHIBITION
1,Cc1ccc(CN(CCCn2ccnc2)Cc2[nH]cnc2C)s1,9.93%
2,Cc1nn(C)c(N(C)C)c1CNCc1ccccc1Cn1ccnc1,27.6%
3,Cc1cc(F)ccc1CCNC(=O)NCC(C)N1CCOCC1 (stereo not drawn),11.1%
4,CCc1n[nH]c(C2CN(C(=O)c3ccc4c(c3)COC4)CCO2)n1 (stereo not drawn),-59.4%
5,CC(NC(=O)N1CCCN(C)CC1)c1ccc(S(N)(=O)=O)cc1 (stereo not drawn),-5.22%
6,Cc1ccc(CC2COc3ccccc3C2)c(N)n1 (stereo not drawn),-6.18%
7,O=S(=O)(N1CCCCCC1)N1CCN(Cc2ccc(F)cc2Br)CC1,71.2%
8,COc1ccc(CN2C[C@@H](OCc3csc(C)n3)[C@H]3COC[C@H]32)cc1,-21.5%
9,Cc1noc(C)c1CN1CCn2cc(CNC(=O)C3CCC3)nc2C1,45.2%
10,COc1ccc2nnc(CCC(=O)Nc3nc4c(s3)CCCC4)n2n1,-2.09%
11,CCC(=O)c1ccc(OCC(=O)N(C)C(C)c2ccon2)cc1 (stereo not drawn),20.6%
12,CC(C)CC(=O)N1CCCC1c1nccnc1Nc1ncccn1 (stereo not drawn),32.3%
13,CC(C)OCCOCc1cccc(NC(=O)NCc2cnn(C)c2)c1,50.4%
14,Cc1cc(CN2CCc3nc(N4CCOCC4)nc(O)c3CC2)c(C)s1,90.7%
15,NC(=O)CN1CCOCC(Cc2ccccc2)C1 (stereo not drawn),-4.51%
16,COc1ccc(CNc2cccnc2-n2cccn2)c(OC)c1OC,41.5%
17,Cc1cc(SCC(N)=O)nc(-c2ccc(F)cc2)n1,-6.18%
18,NC(=O)CN1CCC(Nc2ccnc3ccc(Cl)cc23)CC1,15.1%
19,CCc1csc(CNC(=O)C(CC)n2cccn2)n1 (stereo not drawn),19.8%
20,Cc1nc(COC[C@H]2CCC[C@]23CN(C2CCOC2)CCO3)cs1 (stereo partly drawn),49.7%
21,Cc1csc(NC(=O)c2cnc(C3CCNCC3)cn2)n1,24.4%
22,CCC1(CC)C(=O)NC(=O)N=C1Nc1ccc(C)cc1,27.5%
23,CC(C)c1nccc(CN2CCCC(O)(CN3CCCC3)C2)n1 (stereo not drawn),62%
24,CC1(NC(=O)Cc2cccs2)CCS(=O)(=O)C1 (stereo not drawn),43.1%
25,Cc1nc(CN(C)C2CCN(CCCOc3ccccc3)C2)no1 (stereo not drawn),31.9%
26,CC(C)NC(=O)C[C@@H]1CCNC[C@@H]1Cc1cc(-c2ccccc2)on1,59.8%

row,Compound,INHIBITION
1,O=C(CCn1ccnc1)N1CCCC(n2cncn2)C1 (stereo not drawn),49%
2,Cc1nnc(N2CC[C@H]3O[C@H](C(=O)NCc4ccccn4)CC[C@H]32)s1,21.8%
3,Cc1cc(COc2ccc(OC3CCCCNC3=O)cc2)on1 (stereo not drawn),-26.1%
4,N#Cc1ccc(CNCCn2cccn2)c(F)c1,20.74%
5,Cc1ccsc1CN(CCCN(C)C)Cc1ccccn1,2.6%
6,Cn1cc(CC2CC(=O)N(Cc3ccc(Cl)cc3)C2=O)cn1 (stereo not drawn),8.12%
7,CC(C)N1CCC2(CC1)CC(NCc1ccccn1)c1ccccc1O2 (stereo not drawn),7.31%
8,CC(NCc1ccco1)c1nnc2n1CCCC2 (stereo not drawn),52.9%
9,Cc1cccc(C2(O)CCN(Cc3ccccc3N3CCCC3)CC2)c1,61%
10,CC(=O)N1CCC2(CCCN2Cc2cnn(C)c2)CC1,-26%
11,O=C1NC2(CCN(Cc3ccsc3)CC2)CC1c1ccncc1 (stereo not drawn),12.6%
12,OCCc1ccccc1-n1ccnc1-c1cn(C2CCNCC2)nn1,51.2%
13,CC(C)c1nc(CN(C)C(=O)c2ccc3c(c2)OCO3)cs1,-40.4%
14,CO[C@@H]1CC[C@H]2[C@H]1OCCN2C(=O)COc1ccc(F)cc1,29.6%
15,Cc1cc(C(=O)NC2CCCc3c2cnn3-c2cccc(C)c2C)[nH]n1 (stereo not drawn),91%
16,CCc1nc(C)sc1CN1CC[C@](O)(CC)[C@H](O)C1,-31.7%
17,CC(CCNC(=O)N1CCC1)N(C)C(=O)OC(C)(C)C (stereo not drawn),8.18%
18,CN(C)C(=O)Cn1c(C2CC2)c(CN2CCOCC2)c2cccnc21,-13.2%
19,CCc1cnc2c(c1Nc1ccc3c(c1)OCO3)c(=O)n(C)c(=O)n2C,4.35%
20,O=C(CN1CCOC(Cn2cccn2)C1)Nc1cccnc1 (stereo not drawn),10.7%
21,Fc1ccc(F)c(CN2CCC(c3cc4ncccc4cn3)CC2)c1,63.8%
22,Cc1ccc(-c2cn[nH]c2C2CCCN(c3nccc(N)n3)C2)cc1 (stereo not drawn),47.2%
23,Cc1noc(C(C)C)c1C(=O)NCCN1CCOCC1,-31.8%
24,O=C(NCCCn1ccnc1)N1CCCC1c1ccncc1 (stereo not drawn),37%
25,COc1ccc(-c2nc3c([nH]2)CCNC3C(=O)O)c2ccc(C)nc12 (stereo not drawn),36.6%
26,c1cncc(COC2COC3(CCN(c4cnccn4)CC3)C2)c1 (stereo not drawn),60%

row,Compound,INHIBITION
1,CCn1ncc2c1CN(C(=O)Cc1ccccn1)CC2COC (stereo not drawn),18.3%
2,O=C(C[C@@H]1COC[C@H]2CN(Cc3ccccc3)C[C@@H]12)N1CCCC1,41.2%
3,Cc1cc(C(=O)N2C[C@@H]3COC[C@]3(CN(C)C)C2)c(C)o1,25.1%
4,Cc1nc(C)c2c(n1)CCN(C(=O)C1(C#N)CC1)CC2,23.1%
5,Cn1cc(CN2CCc3ccc(=O)n(CC4CC4)c3CC2)cn1,89.1%
6,C[C@@H](N)C(=O)N1CC2(CCNCC2)c2cc(Cl)ccc21,33.4%
7,CCc1noc(C(C)N2CCN(c3ccc(C#N)cc3F)CC2)n1 (stereo not drawn),-17.4%
8,CN(Cc1ccncc1)C(=O)Nc1cnn(CC2CCCO2)c1 (stereo not drawn),-5.53%
9,CCS(=O)(=O)N1CCCCC1c1nc(C)no1 (stereo not drawn),20.1%
10,Cc1nc(N[C@H]2COC[C@@H]2N2CCCC2)c2cnn(C)c2n1,32.7%
11,CNc1ccnc(N2C[C@H]3CC[C@@H](C2)N(CCOC)C3=O)n1,-144%
12,Cc1cc(C)c(CNC(=O)NCC2COc3ccccc3C2)c(=O)[nH]1 (stereo not drawn),17.5%
13,CN(Cc1cccnc1)Cc1cn2c(n1)CN(C1CCOCC1)CC2,4.57%
14,CCNC(=O)c1ccnc(N2CCCC(COc3ccccc3C)C2)c1 (stereo not drawn),30.9%
15,CCCN(CCC)C(=O)c1cnn(C)c1C,51.3%
16,Cc1cccc(C)c1Nc1noc2c1CN(C(=O)c1ccn(C)n1)CC2,30.35%
17,Cc1cc(O)c(OCC(=O)Nc2nc3c(s2)CCCCC3)cn1,54.9%
18,Cc1ccc(C(CNC(=O)c2cc(=O)c3ccccc3[nH]2)N(C)C)cc1 (stereo not drawn),-5.22%
19,CC(C)c1nn(C)c(Cl)c1CNCC(=O)N1CCN(C)CC1,26.4%
20,O=C(c1cscn1)N1CCCC(n2cncn2)C1 (stereo not drawn),-17.4%
21,CNS(=O)(=O)c1ccc(CN2CCN3CCNC(=O)C3C2)cc1 (stereo not drawn),49.9%
22,Cc1ccc(CN2Cc3ccccc3OC3(CCC(CO)CC3)C2)s1 (stereo not drawn),67.9%
23,OCc1ccc(CN2CCC(n3cc(-c4ccc(F)cc4)nn3)CC2)o1,-0.529%
24,CCOc1ccccc1-n1c(CNC)n[nH]c1=O,-63.8%
25,C[C@H]1CCCCN1CCCNc1nccc(-c2c[nH][nH]c2=O)n1,23.4%
26,CSc1nc2cc(C)n(CC(=O)NC(C)C)c2c(=O)n1CC(C)C,43.9%

row,Compound,INHIBITION
1,O=C1CC(N(C(=O)c2ccc(F)c(C(F)(F)F)c2)C2CC2)C(=O)N1 (stereo not drawn),0.914%
2,c1nc(N2CCCC(Cn3cncn3)C2)c2sccc2n1 (stereo not drawn),85.4%
3,Cn1cc(-c2nc(CN3CCN(c4nccs4)CC3)cs2)cn1,42.7%
4,Cc1nc(C2CCCN2C(=O)COCc2ccccc2)no1 (stereo not drawn),7.27%
5,COCCC1(C(=O)O)CCCN(Cc2ccccc2OCCO)C1 (stereo not drawn),3.48%
6,Cc1cc(NC(=O)CN2CCOC(CN(C)C)C2)n(C)n1 (stereo not drawn),4.35%
7,COc1cccc(OCC(=O)NCc2ccc3[nH]c(=O)[nH]c3c2)c1,12.6%
8,Cc1ccn2c(F)c(C(=O)N3CCC4(CCCN(C)C4=O)C3)nc2c1 (stereo not drawn),3.69%
9,OC(COCc1ccco1)CSc1nnc2ccccn12 (stereo not drawn),14.8%
10,CC(C)NC(=O)c1cc2c([nH]c1=O)CC(c1cccs1)CC2=O (stereo not drawn),62.3%
11,Cn1cc(CN2CCC3(C2)CN(Cc2ccsc2)C3)cn1,-3.19%
12,CN(Cc1nnc(C2CC2)n1C)C1CCN(CCc2cnn(C)c2)C1 (stereo not drawn),7.08%
13,Cc1csc(N2CCN(C(=O)C(C(C)C)n3cncn3)CC2)n1 (stereo not drawn),17.4%
14,CCOCc1cnc2n1CCN(Cc1scnc1C)C2C (stereo not drawn),20.1%
15,Cn1ccnc1CN1CC[C@@H](NS(C)(=O)=O)[C@@H]1Cc1cccnc1,13.6%
16,CCc1ccc(CN2C[C@@H](C)C3(CCN(CC(=O)N(C)C)C3=O)C2)o1 (stereo partly drawn),21.1%
17,CCc1nn(-c2cc(Oc3cc(C)ccc3C)nc(C)n2)c(N)c1C#N,64.9%
18,CCOCC(=O)NCC1Cn2nnc(-c3cccc(F)c3)c2CO1 (stereo not drawn),38.5%
19,Cc1cccc(CN2CCC3(CC2)NC(=O)CC3c2ccccc2)n1 (stereo not drawn),37.1%
20,Cc1ccc(OCC2CCCN(C(=O)c3csc(CN(C)C)n3)C2)cc1 (stereo not drawn),31%
21,CC(C)(C)S(=O)(=O)CCNC1CSCCc2ccccc21 (stereo not drawn),-56.6%
22,Cn1nccc1-c1ncc2c(c1C(=O)O)CCN(Cc1ccncc1)C2,20.1%
23,Cc1cc(C)n(C2=NC(NCCC(C)C)c3c(sc4c3CCCC4)N2)n1 (stereo not drawn),90.5%
24,COCCC(=O)N1CC[C@@H](N2CCOCC2)[C@@H]1Cc1ccccc1,38.1%
25,CC(O)CN(Cc1cccc(C(N)=O)c1)c1ccccc1 (stereo not drawn),28.9%
